NadD block = blocks S. aureus nicotinate mononucleotide adenylyltransferase; purified NadD enzyme, colorimetric absorbance read-out; 360,000 compounds, 0.78% hits; AID 602399; inhibition, % at 20 µM; in the data active = inhibition above about 26%
PP5 inh = PP5 (human) phosphatase inhibition | P53041 | purified PP5c, OMFP substrate fluorescence | inhibition, % at 6.7 µM | 320,000 compounds, 0.18% hits | AID 1987;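 active = inhibition above the campaign's mean inhibition across all tested compounds plus 3 SD, cut at about 9.5% in these data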
PREPL inhibitor = inhibits the human prolyl oligopeptidase-like enzyme | 320,000 compounds, 0.68% hits | inhibition, % at 5.96 µM | recombinant PREPL, fluorescence polarization activity-based probe | Q4J6C6 | AID 2751; in the data active = inhibition above about 43%
Rpn11 inh = blocks the human proteasome subunit Rpn11 | human 26S proteasome, Ub4-pepOG fluorescence polarization; 20S core pre-blocked with epoxomicin | 360,000 compounds, 0.59% hits | AID 588493 | inhibition, % at 20 µM;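 active = inhibition at 20 µM, scaled to each plate's controls, above about 33%, limit read from the data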
PP1 inh = blocks human PP1-alpha phosphatase, a PP5 counter-screen | P62136 | purified PP1alpha, OMFP fluorescence | inhibition, % at 6.7 µM | 320,000 compounds, 0.9% hits | AID 2235;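 active = inhibition above the mean inhibition of all tested compounds plus 3 SD, computed separately for each screening campaign, cut at about 15% in these data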
Target sequence (P62136 whole entry, looked up): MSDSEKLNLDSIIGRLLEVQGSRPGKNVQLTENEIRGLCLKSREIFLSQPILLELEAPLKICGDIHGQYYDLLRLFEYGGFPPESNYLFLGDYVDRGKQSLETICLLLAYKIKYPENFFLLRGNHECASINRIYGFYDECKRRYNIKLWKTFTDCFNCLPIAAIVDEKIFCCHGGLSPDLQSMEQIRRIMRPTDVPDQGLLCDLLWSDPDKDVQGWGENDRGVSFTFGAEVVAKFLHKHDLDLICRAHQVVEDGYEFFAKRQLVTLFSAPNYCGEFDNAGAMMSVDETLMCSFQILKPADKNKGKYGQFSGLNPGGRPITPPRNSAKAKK
PP1 inh confirm = human PP1 phosphatase inhibition, confirmation; shares compounds with PP1 inh; purified PP1alpha, OMFP substrate fluorescence; inhibition, % at 6.7 µM; 1,900 compounds, 52% hits; AID 2358;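 active = mean PP1 inhibition above a set limit taken from the earlier primary screen, cut at about 15% in these data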
PP5 counter = PP5 phosphatase inhibition, counter-screen for PP1 inhibitors. shares compounds with PP1 inh. 1,900 compounds, 4% hits. purified PP5c, OMFP fluorescence. inhibition, % at 6.7 µM;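 active = mean PP5 inhibition over triplicate wells above about 9.5% taken from the earlier PP1 screen, limit read from the data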
Large screens that a line does not name were inactive (follow-up assays come after a bar, where shown); ! = not active in a repeat. This is a sample that favours compounds with a hit; in the whole collection about 2.4% have one here.

CCOc1ccccc1C=NNC(=O)C1CC1	none (no result: PP5 inh, PREPL inhibitor, PP1 inh)
COc1ccc(-n2cccc2/C=C2\C(=N)N3N=C(c4ccco4)SC3=NC2=O)cc1	NadD block 74, PP1 inh 38 (not shown: Rpn11 inh) | PP1 inh confirm 30 | PP5 counter inactive
CCc1nnc(NS(=O)(=O)c2ccc(N=Cc3c(C)[nH]n(-c4cccc(Cl)c4)c3=O)cc2)s1	none
Cc1ccc2nc(N3C(=O)C(O)=C(C(=O)c4ccc(C)o4)C3c3cccc(O)c3)sc2c1 (centres undefined)	PP1 inh 25 | PP1 inh confirm 27 | PP5 counter 9.7
CN1/C(=C\C=Nc2ccc3ccccc3c2)C(C)(C)c2ccccc21	none
O=C(Nc1cccc(C(F)(F)F)c1)c1ccc(-c2ccc(F)c(F)c2)c2ccoc12	none (no result: PP5 inh, PREPL inhibitor, PP1 inh)
O=c1cc(O)nc(SCc2ccccc2)n1-c1ccc(Cl)cc1	PP1 inh 20.6 | PP1 inh confirm inactive | PP5 counter inactive
Fc1cccc(CSc2ccc3nnc(-c4ccccn4)n3n2)c1	PP1 inh 18 | PP1 inh confirm inactive | PP5 counter inactive
C=C1C(=O)C23C(O)C1CCC2C12COC3(O)C(O)C1C(C)(C)CCC2O (centres undefined)	none (no result: PP5 inh, PREPL inhibitor, PP1 inh)
CNc1ccc(/C=C(\CCC(=O)O)c2nc3ccccc3s2)cc1[N+](=O)[O-]	PP1 inh 32 | PP1 inh confirm 24 | PP5 counter inactive
Cn1c(=O)c2c(ncn2CC(=O)OCC(=O)c2ccc(Br)cc2)n(C)c1=O	none (no result: PP5 inh, PREPL inhibitor, PP1 inh)
COC(=O)c1ccc(N2CCN(C)CC2)c(NC(=O)c2ccc(-c3ccc(Cl)cc3)o2)c1	none
O=S(=O)(c1ccccc1)N1CCN(c2cccc(Cl)c2)CC1	none
COc1ccc(-c2cc(C(=O)O)c3c(C)nn(-c4ccccn4)c3n2)cc1	none (no result: NadD block, Rpn11 inh)
Cc1ccc(-c2nnc(SCC(=O)N/N=C/c3ccc(C)s3)n2-c2ccc(C)cc2)cc1	PP1 inh 20 | PP1 inh confirm inactive | PP5 counter inactive
CC1(C(=O)NCc2ccccc2)CCC(=O)N1CC(F)(F)F (centres undefined)	none (no result: PP5 inh, PREPL inhibitor, PP1 inh)
COC(=O)c1sc(N2C(=O)C(O)=C(C(=O)c3ccc(C)o3)C2c2ccc([N+](=O)[O-])cc2)nc1C (centres undefined)	PP1 inh 43 | PP1 inh confirm 29 | PP5 counter inactive
CCCCNC(=O)C1(C)CCN1C(=O)c1cc(-c2ccccc2)cs1 (centres undefined)	none (no result: PP5 inh, PREPL inhibitor, PP1 inh)
CCc1noc(C)c1C(=O)OCC(=O)N(CCOC)c1c(N)n(Cc2ccccc2)c(=O)[nH]c1=O	PP1 inh 22 | PP1 inh confirm inactive | PP5 counter inactive
CCN(CC)c1ccc(/C=N/NC(=O)Cc2nnc(NC(=O)Nc3ccccc3)s2)cc1	NadD block 48, PP1 inh 20 | PP1 inh confirm 25 | PP5 counter inactive
COc1ccc(C(=O)/C=C/c2cn(CC(O)CN3CCN(C)CC3)c3ccccc23)cc1OC (centres undefined)	none (not shown: Rpn11 inh)
CC(=O)OCC(=O)C1(O)CCC2C3CC(C)C4=CC(=O)C=CC4(C)C3C(O)CC21C (centres undefined)	none (no result: PP5 inh, PREPL inhibitor, PP1 inh)
CN(c1ccccc1)c1ccc(/C=C(\CCC(=O)O)c2nc3ccccc3s2)cc1[N+](=O)[O-]	PP1 inh 26 | PP1 inh confirm inactive | PP5 counter inactive
N[C@@H](Cc1cc(I)c(Oc2ccc(O)c(I)c2)c(I)c1)C(=O)O	NadD block 58.3!, Rpn11 inh 58.7!, PP1 inh 28.3! | PP1 inh confirm inactive | PP5 counter inactive
COc1ccc(CCNC(=O)COc2ccc(S(=O)(=O)NCC(C)C)cc2Cl)cc1OC	PP1 inh 18.5 | PP1 inh confirm inactive | PP5 counter inactive
N#Cc1c(-c2ccccc2)nc(SCC(=O)N2c3ccccc3Sc3ccccc32)[nH]c1=O	PP1 inh 21 | PP1 inh confirm 17 | PP5 counter inactive
CCCCc1nnc(NC(=O)c2oc3ccccc3c2C)s1	none
COc1cc2c(cc1OC)-c1cc(NCc3ccccn3)nc(=O)n1CC2	PP1 inh 20 | PP1 inh confirm 21 | PP5 counter inactive
Nc1nc(-c2ccccn2)nc(N)c1Cc1c(F)cccc1Cl	PP1 inh 27.2 | PP1 inh confirm 46.8 | PP5 counter inactive
CN(C)c1nc(OCCOC(=O)COc2ccc(Cl)cc2Cl)nc(N(C)C)n1	none
Cc1ccc(-c2nnc(SCC(=O)N/N=C/c3ccccc3C(=O)O)n2-c2ccccc2)cc1	none (no result: NadD block, Rpn11 inh)
CCOC(=O)c1sc(N2C(=O)C(O)=C(C(=O)c3ccc(C)o3)C2c2cccc([N+](=O)[O-])c2)nc1C (centres undefined)	PP1 inh 35 | PP1 inh confirm 21 | PP5 counter inactive
Cc1ccc(S(=O)(=O)N(CC(=O)N/N=C/c2ccccc2C(=O)O)c2cc(Cl)cc(Cl)c2)cc1	PP1 inh 19 | PP1 inh confirm 19 | PP5 counter inactive
O=C(CN1CCN(c2nc(-c3ccccc3)cs2)CC1)NNC(=O)c1ccc(Br)cc1	none

Compound activity as filed in PubChem BioAssay.
